Source: the supplement of paper PMC12282887
± gives the standard deviation of the averaged measurements.

System: E. coli BW25113 marRABp lux reporter
Experiment: promoter activity interaction Z-score (Lux/OD deviation from empty-vector control); higher = stronger promoter induction by the compound
Method: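 E. coli BW25113 (wild type or ΔmarA/ΔsoxS/Δrob) carrying pTU175 luxCDABE promoter reporters was grown in LB in 384-well plates at 37°C with each of 94 compounds at 4 two-fold concentrations, in biological duplicates. Luminescence and OD600 were read every 30 min for 12 h and integrated as AUC over 8 h (0-8 h WT, 1-9 h mutants). Lux AUC was divided by OD AUC; the interaction score is the residual of a Huber robust fit of each promoter against the empty-vector control, then Z-transformed per promoter.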

[1] = 2.6 µg/ml, genetic background: wild type
[2] = 2.6 µg/ml, genetic background: ΔmarA
[3] = 2.6 µg/ml, genetic background: Δrob
[4] = 2.6 µg/ml, genetic background: ΔsoxS

C[n+]1ccc(-c2cc[n+](C)cc2)cc1 [Paraquat]
promoter activity interaction Z-score (0.64 µg/ml, genetic background: wild type): 0.0393 ± 0.059
promoter activity interaction Z-score (0.64 µg/ml, genetic background: ΔmarA): 0.259 ± 0.056
promoter activity interaction Z-score (0.64 µg/ml, genetic background: Δrob): 0.471 ± 0.061
promoter activity interaction Z-score (0.64 µg/ml, genetic background: ΔsoxS): 0.397 ± 0.44
promoter activity interaction Z-score (1.3 µg/ml, genetic background: wild type): 0.123 ± 0.012
promoter activity interaction Z-score (1.3 µg/ml, genetic background: ΔmarA): 0.332 ± 0.16
promoter activity interaction Z-score (1.3 µg/ml, genetic background: Δrob): 0.857 ± 0.029
promoter activity interaction Z-score (1.3 µg/ml, genetic background: ΔsoxS): 0.407 ± 0.47
promoter activity interaction Z-score [1]: 0.508 ± 0.11
promoter activity interaction Z-score [2]: 0.467 ± 0.19
promoter activity interaction Z-score [3]: 1.16 ± 0.33
promoter activity interaction Z-score [4]: 0.215 ± 0.34
promoter activity interaction Z-score (5.1 µg/ml, genetic background: wild type): 1.52 ± 0.99
promoter activity interaction Z-score (5.1 µg/ml, genetic background: ΔmarA): 1.25 ± 0.44
promoter activity interaction Z-score (5.1 µg/ml, genetic background: Δrob): 2.54 ± 0.066
promoter activity interaction Z-score (5.1 µg/ml, genetic background: ΔsoxS): 0.698 ± 0.45

CC(=O)N[C@H]1[C@@H](O[C@@H]2O[C@H](CC(O)[C@H]3O[C@@H](n4ccc(=O)[nH]c4=O)[C@H](O)[C@@H]3O)[C@H](O)[C@H](O)[C@H]2NC(=O)/C=C/CC(C)C)O[C@H](CO)[C@@H](N)[C@@H]1O (stereo partly drawn) [Tunicamycin]
promoter activity interaction Z-score [1]: -0.437 ± 0.048
promoter activity interaction Z-score [2]: -0.39 ± 0.54
promoter activity interaction Z-score [3]: -0.2 ± 0.15
promoter activity interaction Z-score [4]: -0.379 ± 0.38
promoter activity interaction Z-score (5.3 µg/ml, genetic background: wild type): -0.455 ± 0.15
promoter activity interaction Z-score (5.3 µg/ml, genetic background: ΔmarA): -0.634 ± 0.41
promoter activity interaction Z-score (5.3 µg/ml, genetic background: Δrob): -0.284 ± 0.008
promoter activity interaction Z-score (5.3 µg/ml, genetic background: ΔsoxS): -0.282 ± 0.18
promoter activity interaction Z-score (10.6 µg/ml, genetic background: wild type): -0.326 ± 0.14
promoter activity interaction Z-score (10.6 µg/ml, genetic background: ΔmarA): -0.464 ± 0.54
promoter activity interaction Z-score (10.6 µg/ml, genetic background: Δrob): -0.127 ± 0.2
promoter activity interaction Z-score (10.6 µg/ml, genetic background: ΔsoxS): -0.485 ± 0.34
promoter activity interaction Z-score (21.1 µg/ml, genetic background: wild type): -0.471 ± 0.16
promoter activity interaction Z-score (21.1 µg/ml, genetic background: ΔmarA): -0.634 ± 0.25
promoter activity interaction Z-score (21.1 µg/ml, genetic background: Δrob): -0.663 ± 0.56
promoter activity interaction Z-score (21.1 µg/ml, genetic background: ΔsoxS): -0.645 ± 0.46

NCCc1c[nH]c2ccc(O)cc12 [Serotonine]
promoter activity interaction Z-score (13.3 µg/ml, genetic background: wild type): -0.413 ± 0.011
promoter activity interaction Z-score (13.3 µg/ml, genetic background: ΔmarA): -0.686 ± 0.15
promoter activity interaction Z-score (13.3 µg/ml, genetic background: Δrob): -0.419 ± 0.028
promoter activity interaction Z-score (13.3 µg/ml, genetic background: ΔsoxS): -0.41 ± 0.18
promoter activity interaction Z-score (26.6 µg/ml, genetic background: wild type): -0.214 ± 0.13
promoter activity interaction Z-score (26.6 µg/ml, genetic background: ΔmarA): -0.554 ± 0.18
promoter activity interaction Z-score (26.6 µg/ml, genetic background: Δrob): -0.414 ± 0.15
promoter activity interaction Z-score (26.6 µg/ml, genetic background: ΔsoxS): -0.421 ± 0.26
promoter activity interaction Z-score (53.2 µg/ml, genetic background: wild type): -0.616 ± 0.21
promoter activity interaction Z-score (53.2 µg/ml, genetic background: ΔmarA): -0.71 ± 0.041
promoter activity interaction Z-score (53.2 µg/ml, genetic background: Δrob): -0.479 ± 0.089
promoter activity interaction Z-score (53.2 µg/ml, genetic background: ΔsoxS): -0.523 ± 0.25
promoter activity interaction Z-score (106.3 µg/ml, genetic background: wild type): -0.518 ± 0.15
promoter activity interaction Z-score (106.3 µg/ml, genetic background: ΔmarA): -0.531 ± 0.2
promoter activity interaction Z-score (106.3 µg/ml, genetic background: Δrob): -0.324 ± 0.025
promoter activity interaction Z-score (106.3 µg/ml, genetic background: ΔsoxS): -0.498 ± 0.093
